S2 tox: Viability Counterscreen for Primary qHTS for Inhibitors of ATXN expression. S2 cells (HEK-293 line with an ATXN2-luciferase reporter) viability, CellTiter-Fluor protease fluorescence, 24 h. Potency, µM (titrated, usually from 56.7 µM), usual class: cytotoxic. hit rate 0.49% among 400,000; also: nearly all actives have a fitted effect of over 40% in size
HT1080 IDH1KD tx: qHTS for induction of synthetic lethality in tumor cells producing 2HG: qHTS for the HT-1080-IDH1KD cell line. hit rate 2% among 360,000. HT-1080 IDH1 knockdown viability, ATP luminescence, 48 h. Potency, µM (series often up to 46.1 µM), usual class: cytotoxic
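Knockdown cells (IDH1KD HT-1080) received compounds 2 h after plating at 750 cells/well and were kept 48 h at 37 °C in 5% FBS RPMI. A CellTiter-Glo luminescence read gave % activity for curve fitting.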
TGFb SMAD3 inh: qHTS for Inhibitors of TGF-b; hit rate 1.2% among 410,000; Potency, µM (titrated, usually from 46.1 µM), most hits filed as inhibitors; AID 588855, 2011; HepG2 CAGA-GFP TGF-b/SMAD3 reporter, GFP fluorescence, 18 h; TGF-beta stimulated, 500 pg/mL final; also: nearly all actives have a fitted effect of over 65% in size
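HEPG2 CAGA-GFP reporter cells (1000/well, DMEM with 1% FBS) received compounds, then recombinant TGF-beta at 500 pg/mL final for 18 hours at 37 degrees C. Per-cell GFP summed per well was normalised to unstimulated and stimulated DMSO controls before curve fitting.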
ATXN2 expr inh: Primary qHTS for Inhibitors of ATXN expression; HEK-293 ATXN2-luciferase reporter, luminescence, 24 h; Potency, µM (series often up to 57 µM), actives largely listed as inhibitors; hit rate 0.72% among 360,000; AID 1745845, 2022; also: nearly all actives have a fitted effect of over 55% in size
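ATXN2-luciferase reporter cells (luciferase flanked by upstream and downstream ATXN2 gene portions) were treated 24 h at 37 °C with compounds at up to 57 uM. SteadyGlo luminescence gave expression; GF-AFC fluorescence gave viability.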
HepG2 tox: qHTS for Inhibitors of TGF-b: Cytotox Counterscreen. Potency, µM (titrated, usually from 46.1 µM), actives largely listed as cytotoxic. hit rate 0.76% among 410,000. HepG2 CAGA-GFP viability, ATP luminescence, 18 h
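CellTiter-Glo luminescence gave cytotoxicity after 18 hours at 37 degrees C. The cells were HepG2 CAGA-GFP in 1% FBS DMEM, stimulated with 500 pg/mL TGF-beta after compound addition. %Activity was normalised to no-cell wells (complete cell-killing) and DMSO (no toxicity), and curves were fitted and classified.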
HT1080NT lethal: qHTS for induction of synthetic lethality in tumor cells producing 2HG: qHTS for the HT-1080-NT fibrosarcoma cell line; Potency, µM (highest dose often 46.1 µM), most hits filed as cytotoxic; HT-1080-NT fibrosarcoma viability, CellTiter-Glo ATP luminescence, 48 h; hit rate 1.6% among 360,000;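 also: NT is the 2HG producing partner of a matched IDH1 knockdown line; nearly all actives have a fitted effect of over 55% in size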
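Fibrosarcoma NT cells, 750 per well in 5% FBS RPMI, were exposed to compound for 48 hours. Viability: CellTiter-Glo luminescence.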
Hits are given with their value; 0 = inactive; ? = inconclusive; - = no result shown. Shown are actives, neighbours in structure and some others; about 3.8% of the full set was active somewhere. Calls follow the shape of the dose curve; as a rule, active = well fitted curve in the direction sought with a large enough effect; inconclusive = small, poorly fitted or top-dose-only effect, or another doubt; inactive = no such curve, though single readings can be large; an effect the other way counts as inactive or inconclusive.

SMILES	S2 tox	HT1080 IDH1KD tx	TGFb SMAD3 inh	ATXN2 expr inh	HepG2 tox	HT1080NT lethal
Cc1nc(SCCC(=O)O)c2cc(-c3ccccc3)sc2n1	0	0	0	2µM	0	0
Cc1ccc(Nc2nc(-c3c(C)nc4ncccn34)cs2)cc1	?	?	?	0	0	0.18µM
CC(C)c1ccc(-c2nnn(CCC(=O)O)n2)cc1	0	0	0	0.562µM	0	0
O=C(Cn1ncc(Cl)c(Cl)c1=O)Nc1ccc2c(c1)OCO2	-	18.4µM	?	?	0	?
Clc1ccc(Nc2nc(NCc3ccco3)nc3nccnc23)cc1	-	-	0	-	0	-
N#C/C(=C1\SCC(c2ccccc2Cl)S1)n1ccnc1 (stereo not drawn)	0	-	-	0	-	-
CCOc1c(Br)cc(CNC2CCCCCCC2)cc1OC	?	0	?	-	11µM	0
CC(C)(C)OC[C@H](NC(=O)c1[nH]cnc1C(=O)Nc1ccccc1F)C(=O)OC(C)(C)C	-	?	?	?	20µM	?
O=C1NC[C@H](CCCCN2C[C@H](Cc3ccc(O)cc3)N(CCc3ccccc3)C(=O)C2=O)N(CC2CCCCC2)C1=O	?	14.6µM	-	0	-	0
CCCCC[C@@H](C)N1C[C@@H](COCc2ccccc2)Oc2cc(N3CC[C@@H](N(C)C)C3)ccc2S1(=O)=O	28µM	18µM	-	?	-	21µM
COc1ccc(NC(=O)N(C)[C@H]2C[C@H]3c4[nH]c5ccccc5c4CCN3C(=O)[C@H]2[C@H](C)O)cc1	0	0	0	0	0	0
CCCCC(=NCCc1c(C)[nH]c2ccc(OC)cc12)C1=C(O)CC(c2ccccc2)CC1=O (stereo not drawn)	?	2.31µM	?	0	0	?
Cc1cc(C)c2ccccc2n1	-	-	0	-	0	-
Cc1ccc(F)c(NC(=O)/C(C#N)=C(\O)c2ccc(C(C)(C)C)cc2)c1	0	?	13µM	-	13µM	0
CC(=O)Nc1ccc(NC(=O)c2ccc(Cl)c(S(=O)(=O)N3CCc4ccccc43)c2)cc1	?	0	0	0	0	0
COc1ccc2c(c1)C=C/C2=C\c1ccc(N(C)C)cc1	-	-	0	-	0	-
Cc1sc2cc3c(c(C(=O)c4ccccc4)[n+]2c1C)-c1cccc2cccc-3c12	?	8.2µM	?	11µM	0	8.2µM
COc1cccc(-c2nc(N3CCN(C)CC3)c3ccccc3n2)c1O	0	14.6µM	?	?	0	0
O=C(N/N=C/c1cc([N+](=O)[O-])ccc1O)c1cc(-c2ccccc2)nc2ccccc12	?	4.11µM	0	10µM	0	?
CN1CCc2c(sc3c2C(=O)NC(c2ccco2)N3)C1 (stereo not drawn)	0	0	0	0	0	0
CCCCSCCCNC(=O)CN1C(=O)COc2ccc(S(=O)(=O)N3CCCC3)cc21	?	-	?	0	0	-
CCOC(=O)C1=C(c2ccccc2)NC(N)=NC1c1ccc(OCc2ccc(C(=O)OC)cc2)cc1 (stereo not drawn)	28µM	21µM	?	25µM	0	23µM
Nc1nccc(-c2ccc3noc(-c4ccc(Cl)cc4)c3c2)n1	-	-	-	0	-	-
Cc1ccccc1C(NC(=O)C1CCN(Cc2ccc(Oc3ccccc3)cc2)CC1)c1ccsc1 (stereo not drawn)	0	?	0	0	0	21µM
Cc1ccc(S(=O)(=O)CCSc2n[nH]c(=O)n2-c2ccccc2)cc1	?	0	0	0	0	?
SMILES	S2 tox	HT1080 IDH1KD tx	TGFb SMAD3 inh	ATXN2 expr inh	HepG2 tox	HT1080NT lethal
Cc1cc(NC(=O)COC(=O)C(Nc2ccc(C(F)(F)F)cc2Cl)C(C)C)no1 (stereo not drawn)	?	?	?	?	0	18.4µM
c1ccc(CNc2ncnc3c2ncn3Cc2ccccc2)cc1	-	-	0	-	0	-
COc1ccc(C(=O)Nc2ccc(C(=O)Nc3cccc(C)c3)cc2)cc1	10µM	0	0	?	0	0
N#Cc1nc(-c2ccccc2)cc(-c2ccccc2)n1	-	0	-	-	-	0
CC(O)(c1ccccc1)c1nc(/C=C/c2ccccc2)cs1 (stereo not drawn)	?	?	0	0	0	?
CCn1c(=O)c(C(=O)Nc2ccc(C(C)=O)cc2)nc2ccccc21	0	-	0	0	0	-
Cc1ccc(C(C)C)c(OCC(=O)Nc2ccc(S(=O)(=O)Nc3onc(C)c3C)cc2)c1	0	-	0	0	0	-
O=C(Nc1ncccn1)c1ccc([N+](=O)[O-])o1	0	?	?	0	0	?
COc1nccnc1NS(=O)(=O)c1ccc(N=Cc2c(C)[nH]n(-c3ccccc3)c2=O)cc1	0	0	0	0	0	0
CCOc1[nH]n(-c2ccccc2)c(=O)c1C=Nc1ccc(C)cc1	0	0	0	0	0	0
Cc1ccc(C23CC4CC(CC(NC(=O)NCCN(C)C)(C4)C2)C3)cc1	0	?	?	?	0	20.6µM
Cc1cc(Nc2ccc(C)c(Cl)c2)n2nc(Cc3ccccc3)nc2n1	0	-	?	0	0	-
Cc1nc2sccn2c1CN1CCOc2ccc(CN3C[C@@H](C)O[C@@H](C)C3)cc2C1	0	-	-	-	-	-
Cc1ccccc1CNC(=O)c1ccc2[nH]c(C)c(C)c2c1	-	-	0	-	0	-
CS(=O)(=O)c1ccc(-c2cnc(N)c(C(=O)Nc3ccccc3)n2)cc1	-	-	-	0	-	-
COc1ccc(/C=C/CN2CCCC(CO)(Cc3cccc(Cl)c3)C2)cc1 (stereo not drawn)	0	23.1µM	?	0	0	?
CCC(/C=C1\Sc2ccc(OC)cc2N1CC)=C\c1sc2ccc(OC)cc2[n+]1CCCS(=O)(=O)[O-]	22µM	0	0	?	0	0
CC(=O)c1ccc(-c2cccc(-c3nc4ccccn4c3NC3CCCCC3)c2)cc1	16µM	?	?	?	0	?
C/C(=N\NC(=O)c1ccc(O)cc1)c1ccc2c(c1)Nc1ccccc1S2	0	8.2µM	?	0	0	18µM
O=C(NC(c1ccccc1)c1ccsc1)C1CCN(Cc2ccccc2)CC1 (stereo not drawn)	0	0	0	0	0	0
COCC(=O)Oc1cc(-c2ccc(C)cc2C)c(OC(=O)COC)c(-c2ccc(C)cc2C)c1	0	?	?	-	7.1µM	0
O=C(NC(c1ccc(Cl)cc1)c1ccsc1)C1CCN(Cc2ccc(Oc3ccccc3)cc2)CC1 (stereo not drawn)	?	12µM	0	0	0	15µM
COc1ccc(OC)c(NC(=O)Nc2cc(NC(=O)Nc3cc(OC)ccc3OC)c(C)nc2C)c1	0	23µM	0	0	0	18µM
O=C(/C=C/c1ccccc1)NC(=S)NNC(=O)Cc1cccs1	0	?	0	0	0	?
CSc1cccc(Nc2cc(C(=O)NCCCN(Cc3ccccc3)C(C)C)c3ccccc3n2)c1	?	-	?	25µM	10µM	-
CN1C(=O)/C(=C\C(=O)c2cccs2)c2ccccc21	?	?	?	?	0	10µM
